Here are results for eight compounds from PubChem BioAssay (NCI).

Test systems include HCT-15 colon; HT29 colon; SNB-75 CNS; SNB-19 CNS; U251 CNS; PC-3 prostate; SK-MEL-5 melanoma; UACC-62 melanoma; LOX IMVI melanoma; SK-MEL-28 melanoma; SK-MEL-2 melanoma; EKVX NSCLC; SN12C renal; UO-31 renal; TK-10 renal; ACHN renal; CAKI-1 renal; A498 renal; CCRF-CEM leukemia; MOLT-4 leukemia.
Experiment in all cases: NCI-60 one-dose screen, 48 h (100 = growth as untreated, 0 = no growth, -100 = all killed)
Holding throughout (details): 10 µM unless noted

Compounds without any hit were thinned out: in the full panel of roughly 83,000, 20% have a hit.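 Single-dose data. Exposure time 48 hours. Values below 10 considered active.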 Values without a mark were called inactive. The source made the active and inactive calls.

On to `C/C(=N/NC(N)=S)c1sc(Nc2cccc(Cl)c2)nc1C`, for which the growth with HCT-15 colon is 57.8%; in the test with HT29 colon it was 79%; with SNB-75 CNS it was 120%; with SNB-19 CNS, 87.9%; in the test with U251 CNS, 89.8%; with PC-3 prostate, 74.8%. The growth in the test on SK-MEL-5 melanoma is 87.1%; with UACC-62 melanoma, 92.9%; with LOX IMVI melanoma it was 63.6%; in the test on SK-MEL-28 melanoma it was 94.8%; in the test on SK-MEL-2 melanoma it was 86.6%; in the test with EKVX NSCLC, 74.1%. The growth is 76.1% in the test with SN12C renal; 35.7% in the test with UO-31 renal; 86.7% with TK-10 renal; 80.5% in the test on ACHN renal; 63.8% in the test with CAKI-1 renal; 81.4% in the test with A498 renal. In addition, the figures for the growth in the test with CCRF-CEM leukemia and in the test on MOLT-4 leukemia were 82.4% and 50%, respectively.
Take `CC([C@H]1CCC2C3CCC4C(=O)C(NC=O)=CC[C@]4(C)C3CC[C@@]21C)N(C)C` (stereo not given in full): the growth with HCT-15 colon was -37.1% (active); with HT29 colon, -20.2% (active); with SNB-75 CNS it was 34.1%; in the test on SNB-19 CNS, 76%; in the test on U251 CNS it was 25.6%; in the test with PC-3 prostate, 27.4%. The growth in the test on SK-MEL-5 melanoma is -56% (active); with UACC-62 melanoma it was -39.7% (active); in the test with LOX IMVI melanoma it was -37.2% (active); with SK-MEL-28 melanoma, -70.1% (active); in the test on SK-MEL-2 melanoma, 82.3%; in the test with EKVX NSCLC, 30.5%. For the same compound, the growth in the test on SN12C renal was 42%; in the test on UO-31 renal it was -65% (active); with TK-10 renal it was 84.1%; in the test with ACHN renal, 58.2%; in the test with CAKI-1 renal, 57.6%; in the test on A498 renal, 65.1%. The growth in the test on CCRF-CEM leukemia was 28.7%; in the test on MOLT-4 leukemia, 41.2%.
For the compound `Nc1cc2c(cc1Br)-c1cc(Cl)ccc1C2=O`, the growth in the test on HCT-15 colon was 102%; in the test with HT29 colon it was 102%; in the test with SNB-75 CNS it was 96.8%; in the test with SNB-19 CNS, 104%; with U251 CNS it was 98.1%; in the test with PC-3 prostate it was 95.2%. For the same compound, the growth is 90.9% in the test with SK-MEL-5 melanoma; 96.3% in the test with UACC-62 melanoma; 102% in the test with LOX IMVI melanoma; 106% with SK-MEL-28 melanoma; 100% in the test on SK-MEL-2 melanoma; 86.5% in the test on EKVX NSCLC. The growth was 102% in the test on SN12C renal; 67.1% with UO-31 renal; 115% in the test on TK-10 renal; 100% with ACHN renal; 78.5% with CAKI-1 renal; 102% in the test on A498 renal. The growth in the test on CCRF-CEM leukemia is 98.2%; in the test on MOLT-4 leukemia it was 88.2%.
Regarding `COc1ccc(C2=Nn3c(nnc3-c3cc(Cl)cc(Cl)c3Cl)SC2)cc1`, the growth in the test with HCT-15 colon was 12.1%; in the test on HT29 colon, -28.8% (active); with SNB-75 CNS, 22.7%; in the test with SNB-19 CNS, 14.3%; in the test on U251 CNS it was 18.5%; with PC-3 prostate it was 18.1%. Besides, the growth was -13.5% (active) in the test on SK-MEL-5 melanoma; 41.1% in the test on UACC-62 melanoma; 23.7% in the test on LOX IMVI melanoma; 47.7% with SK-MEL-28 melanoma; 22.4% in the test on SK-MEL-2 melanoma; 41.3% in the test on EKVX NSCLC. Further, the growth was 39.3% in the test on SN12C renal; 5.61% (active) in the test on UO-31 renal; 57.5% with TK-10 renal; 33.5% in the test with ACHN renal; 47.6% with CAKI-1 renal; -11.3% (active) in the test on A498 renal. Further, the growth in the test with CCRF-CEM leukemia is 0.0891% (active); with MOLT-4 leukemia, 8.31% (active).
`O=C(Cc1ccc(F)c(Cl)c1)Nc1cc(C2(C(F)(F)F)CC2)nn1CC1CCCCC1`: the growth is 5.75% (active) in the test on HCT-15 colon; 8.71% (active) in the test on HT29 colon; -8.19% (active) in the test on SNB-75 CNS; 14.7% with SNB-19 CNS; 1.68% (active) with U251 CNS; 0.348% (active) with PC-3 prostate. The growth with SK-MEL-5 melanoma is -74.5% (active); with UACC-62 melanoma, 0.508% (active); with LOX IMVI melanoma, 11.6%; in the test with SK-MEL-28 melanoma it was 19.7%; with SK-MEL-2 melanoma, -48.8% (active); with EKVX NSCLC, 3.93% (active). Further, the growth in the test on SN12C renal is 6.18% (active); with UO-31 renal, -3.33% (active); with TK-10 renal, 3.08% (active); in the test with ACHN renal it was -7.99% (active); with CAKI-1 renal, -14.3% (active); with A498 renal, -33.2% (active). In addition, the growth was 20.1% in the test on CCRF-CEM leukemia and 11.7% in the test on MOLT-4 leukemia.
For the compound `Cc1ccc(S(=O)(=O)Oc2ccc(NC(=O)c3ccc(Cl)cc3)cc2)cc1`, the growth is 88.8% in the test with HCT-15 colon; 94.9% with HT29 colon; 98.7% in the test on SNB-75 CNS; 94.2% in the test with SNB-19 CNS; 97.1% with U251 CNS; 93.2% with PC-3 prostate. Besides, the growth with SK-MEL-5 melanoma was 99.9%; in the test on UACC-62 melanoma it was 95.8%; with LOX IMVI melanoma it was 95.1%; with SK-MEL-28 melanoma it was 108%; in the test with SK-MEL-2 melanoma, 99.8%; in the test on EKVX NSCLC, 91.3%. Besides, the growth in the test with SN12C renal is 96.1%; with UO-31 renal, 91.6%; in the test with TK-10 renal it was 92.5%; in the test on ACHN renal, 102%; with CAKI-1 renal it was 100%; with A498 renal it was 93.9%. The growth with CCRF-CEM leukemia and with MOLT-4 leukemia was 104% throughout.
As to `CCCCn1c(=O)c(-c2cc(-c3ccc(Cl)cc3)nc(-c3ccc(Cl)cc3)c2)cc2ccc(Cl)cc21`, the growth in the test on HCT-15 colon was 105%; in the test on HT29 colon it was 109%; with SNB-75 CNS it was 86.4%; in the test with SNB-19 CNS, 96.1%; in the test with U251 CNS, 101%; with PC-3 prostate, 94.6%. The growth in the test with SK-MEL-5 melanoma is 104%; with UACC-62 melanoma, 95.4%; in the test with LOX IMVI melanoma it was 98.1%; in the test with SK-MEL-28 melanoma, 106%; in the test with SK-MEL-2 melanoma, 123%; in the test with EKVX NSCLC, 105%. Also, the growth with SN12C renal is 98.8%; in the test on UO-31 renal it was 86.8%; with TK-10 renal it was 115%; in the test on ACHN renal, 104%; in the test on CAKI-1 renal, 91.6%; in the test on A498 renal, 102%. Moreover, the growth with CCRF-CEM leukemia and with MOLT-4 leukemia was 100% each time.
In the case of `Cc1cc(C)c(-c2c(N)cc(Br)cc2Br)c(N)c1`, the growth is 46.5% in the test on HCT-15 colon; 48.7% in the test on HT29 colon; 22.9% in the test with SNB-75 CNS; 63.4% in the test with SNB-19 CNS; 37.4% in the test on U251 CNS; 63.3% in the test on PC-3 prostate. Also, the growth with SK-MEL-5 melanoma is 29.3%; with UACC-62 melanoma it was 58%; in the test with LOX IMVI melanoma, 32.8%; in the test with SK-MEL-28 melanoma it was 51.1%; in the test with SK-MEL-2 melanoma it was 44.1%; with EKVX NSCLC, 65.9%. The growth in the test with SN12C renal was 68.7%; in the test on UO-31 renal, 61.5%; in the test on TK-10 renal, 72%; with ACHN renal it was 75.1%; in the test with CAKI-1 renal, 50.3%; in the test on A498 renal it was 70.9%. In addition, the results for the growth with CCRF-CEM leukemia and in the test with MOLT-4 leukemia were 26.4% and 34.4%, respectively.
